From ChEMBL document CHEMBL3988442, “University of Dundee, Small-Polar-MMV Screening Library” (2021) come the findings set out here.

For this assay, the system named is Leishmania donovani. Briefly: Leishmania intramacrophage assay. Set-up: scale not given: in the data most compounds retested in dose-response had high values. It counts as functional, organism-based.

SMILES strings stand for the structures. In all, about 69,000 compounds went through this assay and about 1,000 (1.4%) showed an effect of 50% or more. The full list was thinned out, with strong results kept by preference.

Take `COCCN(Cc1ccccc1)Cc1nc(-c2ccsc2)no1`: under “30.3 µM, […]”, the “Percent Effect” value is 22.89%. In the case of `Cc1cc(C2CCC2)nc(NCC(C)(C)N2CCCC2)n1`, the “Percent Effect” value (30.3 µM, […]) was 9.291%. Still for that read-out and setting: for `Cc1cc(C2CCC2)nc(NCC(C)(C)N2CCOCC2)n1` the value was 23.38%; for `CCN1CCN(C(C)(C)CNc2nc(C)cc(C3CCC3)n2)CC1`, 54.39%. Consider `CCc1nc(C)c([C@H]2CN(C)C[C@@H]2C(=O)NCCc2cnccn2)[nH]1`, for which the “Percent Effect” value (30 µM, 30.03 µM) was determined as 23.64%.

As for `CCNC(=O)NC(=O)CN1CCOC(c2ccccc2Cl)C1` (centres undefined), the “Percent Effect” value (30.3 µM, […]) is recorded as 7.788%. In the case of `CN(C)CCNc1cc(-c2ncccn2)c2cc[nH]c2n1`, the “Percent Effect” value (30.3 µM, […]) is 4.01%. In the case of `COc1ccc2c(c1OC)Cc1c-2nc(N)c(C#N)c1C1CCOC1` (centres undefined), the “Percent Effect” value (30.3 µM, […]) is listed as 11.41%. `COc1ccc2c(c1)Cc1c-2nc(N)c(C#N)c1C1CCOC1` (centres undefined): where the note is “30.3 µM, […]”, the “Percent Effect” value stood at 63.86%. Turning to `N#Cc1c(N)nc2c(c1C1CCOC1)CCc1cc(O)ccc1-2` (centres undefined), the “Percent Effect” value (30.3 µM, […]) is recorded as -89.94%. Take `Cc1nn(C)c(N(C)C)c1CNCc1cccc(OCCN(C)C)c1`: the “Percent Effect” value (30 µM, 30.03 µM) is -13.13%.

`COc1ccccc1CN(C)C(=O)CN1CC(n2nc(C)cc2C)C1`: the “Percent Effect” value (30.3 µM, […]) is listed as 72.41%. Regarding `COc1cccc(CN(C)C(=O)CN2CC(n3nc(C)cc3C)C2)c1`, the “Percent Effect” value (30 µM, 30.03 µM) is given as 4.207%. As to `Cc1cc(C)n(C2CN(CC(=O)N(C)Cc3ccco3)C2)n1`, the “Percent Effect” value (30.3 µM, […]) is -0.4731%. Still for that read-out and setting: to `CC(=O)N1CCC(N2CC[C@H](c3nc4cc(C)ccc4o3)C2)CC1` belongs 22.67%. For the compound `CCn1nc(C)c2ncnc(NCC(=O)N3CCOCC3)c21`, the “Percent Effect” value (30 µM, 30.03 µM) is given as 13.04%.

For the compound `CCN(CC)C(=O)Cn1ccc2cc(NC(=O)NC3CC3)ccc21`, under “30 µM”, the “Percent Effect” value worked out at 18.91%.

Turning to `Cc1cnc(C(=O)N2CC[C@H]3[C@@H]2CCC(=O)N3c2cccnc2)cn1.O=C(O)C(F)(F)F`, the “Percent Effect” value (30.3 µM, […]) stood at 26.72%. As to `O=C(c1cscn1)N1CC[C@H]2[C@@H]1CCC(=O)N2c1ccccc1`, under “30.3 µM, […]”, the “Percent Effect” value was 4.628%. Same read-out and setting: to `O=C(O)C(F)(F)F.O=C1CC[C@H]2[C@H](CCN2c2ncccn2)N1c1ccccc1` belongs 50.79%.

Consider `O=C(c1cnccn1)N1CC[C@H]2[C@@H]1CCC(=O)N2c1cccnc1`, for which the “Percent Effect” value (30.3 µM, […]) is recorded as 69.01%. Same read-out and setting: for `O=C(O)C(F)(F)F.O=C1CC[C@H]2[C@H](CCN2c2ncc(F)cn2)N1c1ccccc1` the value was 36.83%.

Consider `Cc1ccoc1C(=O)N1CC[C@H]2[C@@H]1CCC(=O)N2c1cccnc1.O=C(O)C(F)(F)F`, for which the “Percent Effect” value (30.3 µM, […]) came to 3.255%. The same measure, in the same setting: to `O=C(c1cccs1)N1CC[C@H]2[C@@H]1CCC(=O)N2c1cccnc1` belongs -14.6%. The same measure, in the same setting: for `Cc1cnc(N2CC[C@H]3[C@@H]2CCC(=O)N3c2ccccc2)nc1.O=C(O)C(F)(F)F` the value was 39.44%; for `Cc1ccc(C(=O)N2CC[C@H]3[C@@H]2CCC(=O)N3c2cccnc2)o1.O=C(O)C(F)(F)F`, 56.88%.

With `CCc1cc(NCCc2cnccn2)n2nc(C)c(C)c2n1`, under “30.3 µM, […]”, the “Percent Effect” value worked out at 3.819%. As for `CNC(=O)[C@H]1CCS(=O)(=O)[C@@H]2CN(Cc3ccc(OC)cc3)C[C@H]12`, the “Percent Effect” value (30 µM, 30.03 µM) is 7.266%.

Take `Cc1cccc(C(=O)N2CCCCC2c2nc3cc(F)ccc3[nH]2)n1` (centres undefined): the “Percent Effect” value (30.3 µM, […]) amounted to 32.48%. For the compound `Cc1noc([C@@H]2CC[C@@H]3[C@@H](CCN3c3nnc(C)s3)O2)n1.O=C(O)C(F)(F)F`, the “Percent Effect” value (30.3 µM, […]) is on record as 50.59%. Same read-out and setting: to `Cc1noc([C@H]2C[C@@H]3CCN(c4nnc(C)s4)C[C@H]3O2)n1.O=C(O)C(F)(F)F` belongs 7.673%; to `Cc1noc([C@@H]2C[C@@H]3CCN(c4nnc(C)s4)C[C@H]3O2)n1.O=C(O)C(F)(F)F`, 45.73%. Still for that read-out and setting: for `O=C(NCCc1nnc2n1CCC2)NCC1(c2ccccc2F)CC1` the value was 6.319%; for `CC(C)NC(=O)C[C@@H]1CCNC[C@@H]1Cc1cc(-c2ccccc2)on1`, -4.938%.

For the compound `O=C(NCC1CC2(CO1)CN(c1ncccn1)C2)C1CCC1` (centres undefined), under “30.3 µM, […]”, the “Percent Effect” value is 1.586%. As to `CCOC(=O)N1CCC(NC(=O)Nc2cccnc2OCC)CC1`, for the setting “30 µM”, the “Percent Effect” value stood at 21.62%. For `COCCNC(=O)c1cc(-c2ccc3c(c2)CCO3)n[nH]1`, for the setting “30.3 µM, […]”, the “Percent Effect” value was -2.658%. On the same count and under the same terms, to `O=C(Nc1ccccc1)C1CN(Cc2ccco2)CC12CCOCC2.O=C(O)C(F)(F)F` (centres undefined) belongs 14.17%. As for `O=C(Nc1ccccc1)C1CN(CC2CC2)CC12CCOCC2.O=C(O)C(F)(F)F` (centres undefined), the “Percent Effect” value (30 µM, 30.03 µM) amounted to 52.69%. Take `O=C(Nc1ccccc1)C1CN(CC2CCOCC2)CC12CCOCC2.O=C(O)C(F)(F)F` (centres undefined): where the note is “30.3 µM, […]”, the “Percent Effect” value came to 6.071%. `Cc1nccn1C1CCCN(C(=O)CCNc2ncccn2)C1` (centres undefined): the “Percent Effect” value (30 µM) was -4.975%. On to `COc1ncccc1CN1CCc2[nH]nc(C(=O)N(C)C)c2C1`, for which the “Percent Effect” value (30.3 µM, […]) is given as 13.46%. As to `FC(F)(F)c1nc(NC2CCc3ncnn3C2)c2ccccc2n1` (centres undefined), where the note is “30.3 µM, […]”, the “Percent Effect” value was -21.34%. Same read-out and setting: for `FC(F)(F)c1nc(NC2CCCCC2)c2ccccc2n1` the value was 22.7%. Take `FC(F)(F)c1nc(NC2CCCC2)c2ccccc2n1`: the “Percent Effect” value (30 µM, 30.03 µM) was 52.6%. The same measure, in the same setting: for `COc1ccc(NC(=O)CCc2c(C)nc3cc(O)nn3c2C)cn1` the value was 19.21%. Take `CCC(CC)C(=O)N1CCN(Cc2nc3ccccc3c(=O)[nH]2)CC1`: where the note is “30.3 µM, […]”, the “Percent Effect” value amounted to 0.3817%. Same read-out and setting: to `CN(Cc1nccs1)C1CCN(c2cccc(-c3cscn3)c2)CC1` belongs 8.314%. In the case of `O=C1CCCN1c1cccc(N2CCC(NCCc3cscn3)CC2)c1`, the “Percent Effect” value (30.3 µM, […]) is listed as 16.35%. The same measure, in the same setting: to `Cc1cc(CN(C)C2CCN(c3cccc(-c4cscn4)c3)CC2)on1` belongs 19.61%; to `CC(C)CC(C)NC1CCN(c2cccc(-c3cscn3)c2)CC1` (centres undefined), 17.78%. Consider `c1cc(-c2cscn2)cc(N2CCC(NCCc3cccs3)CC2)c1`, for which, for the setting “30.3 µM, […]”, the “Percent Effect” value is 68.46%. In the case of `CN(C)CCCN(C)C1CCN(c2cccc(-c3cscn3)c2)CC1`, the “Percent Effect” value (30.3 µM, […]) was 61.93%. The same measure, in the same setting: for `c1ccc(-c2cccc(N3CCC(NCCc4cscn4)CC3)c2)cc1` the value was 97.96%; for `CN(Cc1ccon1)C1CCN(c2cccc(-c3cscn3)c2)CC1`, -3.333%; for `CN(Cc1cnn(C)c1)C1CCN(c2cccc(-c3cscn3)c2)CC1`, 12%. `CC1CN(C(=O)c2cccc(OCc3cscn3)c2)CCO1` (centres undefined): the “Percent Effect” value (30 µM) is on record as 15.03%. With `CNC(=O)CN([C@H]1C[C@H]2CCOC[C@H]2C1)S(=O)(=O)c1ccccc1`, the “Percent Effect” value (30.3 µM, […]) is on record as -15.54%. The same measure, in the same setting: to `O=c1oc(-c2cccs2)nn1CC1(O)CCCCC1` belongs -0.7487%.
